Most compounds without a hit are left out; they make up all but 11% or so of the library.
FLuc inh – Photinus pyralis luciferase inhibition. P08659. 76,000 tested, 2.5% active. Potency, µM (highest dose often 115 µM), most hits filed as inhibitors. purified P. pyralis luciferase, luminescence, biochemical; further: nearly all actives have a fitted effect of over 65% in size
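Purified P. pyralis luciferase (10nM final) in 50mM Tris acetate pH 7.5, 10mM Mg acetate, 0.01% Tween-20, 0.05% BSA with 10uM D-luciferin and 10uM ATP. Compounds titrated qHTS. Luminescence imaged on CCD.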
3T3 cytotox – NIH 3T3 cell cytotoxicity; NIH 3T3 viability, CellTiter-Glo ATP luminescence, 48-72 h; 94,000 tested, 4.3% active; Potency, µM (doses to about 96.7 µM), hits mostly inhibitors; further: nearly all actives have a fitted effect of over 55% in size
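Luminescent ATP readout (CellTiter-Glo, 10 min RT) after 48 or 72 hr compound exposure of NIH 3T3 cells seeded at 400 cells/well in 1536-well format; quantitative HTS.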
HEK cytotox – kills HEK 293 cells; HEK 293 viability, ATP luminescence (CellTiter-Glo), 48-72 h; Potency, µM (series often up to 115 µM), hits mostly inhibitors; 94,000 tested, 6.6% active; further: nearly all actives have a fitted effect of over 60% in size
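Cells seeded first (HEK 293, 250 cells/well), then compound added by pintool. Incubation ran 48 or 72 hr at 37 degree Celsius. CellTiter-Glo was added and luminescence imaged after 10 min at room temperature.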
NPR1 antag – antagonists of human natriuretic peptide receptor Npr1; Potency, µM (titrated, usually from 46.3 µM), actives largely listed as inhibitors; P16066; HEK293 hNpr1 GloSensor cGMP, ANP-stimulated luminescence; 76,000 tested, 1.6% active; AID 1347048; calls by dose curve; further: nearly all actives have a fitted effect of over 60% in size
Target sequence (P16066 whole entry, looked up): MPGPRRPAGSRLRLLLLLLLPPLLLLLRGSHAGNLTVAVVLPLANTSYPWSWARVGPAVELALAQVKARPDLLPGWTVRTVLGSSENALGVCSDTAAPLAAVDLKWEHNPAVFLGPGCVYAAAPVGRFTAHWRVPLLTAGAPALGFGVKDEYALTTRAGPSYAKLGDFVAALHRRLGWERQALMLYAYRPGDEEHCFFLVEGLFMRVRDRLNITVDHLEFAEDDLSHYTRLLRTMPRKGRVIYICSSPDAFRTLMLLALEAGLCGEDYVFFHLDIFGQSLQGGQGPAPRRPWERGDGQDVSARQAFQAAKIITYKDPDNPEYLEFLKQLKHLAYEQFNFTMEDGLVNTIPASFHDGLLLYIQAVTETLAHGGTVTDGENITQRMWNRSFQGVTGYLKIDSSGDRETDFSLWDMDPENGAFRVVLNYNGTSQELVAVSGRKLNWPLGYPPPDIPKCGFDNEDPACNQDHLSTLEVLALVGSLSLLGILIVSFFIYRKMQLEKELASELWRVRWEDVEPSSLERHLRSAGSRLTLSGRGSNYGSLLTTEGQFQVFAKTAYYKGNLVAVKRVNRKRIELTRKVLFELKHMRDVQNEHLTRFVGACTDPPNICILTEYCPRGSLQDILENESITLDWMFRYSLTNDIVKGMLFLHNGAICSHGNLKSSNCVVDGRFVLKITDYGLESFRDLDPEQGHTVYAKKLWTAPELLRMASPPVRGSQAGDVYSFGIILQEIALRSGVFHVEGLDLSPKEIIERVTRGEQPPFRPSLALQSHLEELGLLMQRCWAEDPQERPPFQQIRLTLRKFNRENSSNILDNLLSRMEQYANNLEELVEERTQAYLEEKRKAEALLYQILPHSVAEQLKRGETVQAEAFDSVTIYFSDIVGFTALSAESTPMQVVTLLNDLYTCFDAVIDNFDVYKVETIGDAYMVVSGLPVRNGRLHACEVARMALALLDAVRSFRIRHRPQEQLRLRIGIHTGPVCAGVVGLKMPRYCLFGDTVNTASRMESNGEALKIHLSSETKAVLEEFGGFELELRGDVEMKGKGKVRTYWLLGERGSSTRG
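HEK293 cells stably expressing human Npr1 and cGMP GloSensor pGS-40F, loaded 2 h with 2% GloSensor reagent, given compound 30 min at room temperature. Luminescence read before and 20 min after 0.1 nM hNppA.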
A number is an active result; ! = a repeat was not active. Unless noted, the call rests on the fitted dose curve; in most records, active means well fitted curve in the direction sought with a large enough effect; inconclusive means small, poorly fitted or top-dose-only effect, or another doubt; inactive means no such curve, though single readings can be large; an effect the other way counts as inactive or inconclusive.

For CCOC(=O)C1CCN(C(=O)c2ccc3nnc(-c4ccc([S+](C)(=O)[O-])cc4)n3c2)CC1 the results were 3T3 cytotox inactive and HEK cytotox inactive.
`O=C(NCc1cccc(Cl)c1)c1ccc2nnc(C3CCCC3)n2c1` gave 3T3 cytotox 39.8µM and HEK cytotox inconclusive.
For O=C(NCc1ccc(N2CCOCC2)cc1)c1cccc2c1CCN2C(=O)c1ccccc1 the results were FLuc inh 40µM, 3T3 cytotox inactive, HEK cytotox inactive and NPR1 antag inactive.
`COc1ccc(-c2noc([C@@H]3C[C@H](NCc4cccc(C#N)c4)CN3C)n2)cc1` gave FLuc inh 40µM, 3T3 cytotox inconclusive, HEK cytotox inconclusive and NPR1 antag inactive.
`Cc1noc(-c2ccc3c(c2)OCO3)c1C(=O)N1CCC(Cc2ccc(F)cc2)CC1` gave FLuc inh inactive, 3T3 cytotox 35µM, HEK cytotox 28µM and NPR1 antag inconclusive.
For COc1ccc(CNC(=O)c2ccc(-c3ccc(N4CCSCC4)nc3)cc2)cc1OC the results were FLuc inh inconclusive, 3T3 cytotox inconclusive, HEK cytotox inconclusive and NPR1 antag 10µM.
Screening Cc1cc(C)n(-c2cccc(CN(C)C(=O)c3cn(Cc4ccc(Cl)cc4)nn3)c2)n1 returned FLuc inh inactive, 3T3 cytotox inconclusive, HEK cytotox inconclusive and NPR1 antag inactive.
O=C(NCc1ccccc1)C1CCc2nnc(C3CC3)n21 (centres undefined) was read as 3T3 cytotox inactive and HEK cytotox inactive.
COc1ccccc1-c1cccc(CN2CCCC(C(=O)NC3CCCC3)C2)c1 (centres undefined) was read as 3T3 cytotox 35µM! and HEK cytotox 35µM!.
COc1cc(-c2cnc3n[nH]c(-c4ccccc4)c3n2)ccn1 was read as FLuc inh inactive, 3T3 cytotox inconclusive, HEK cytotox inconclusive and NPR1 antag inactive.
For O=C(Cc1ccccc1)NCCC1CCN(C(=O)Nc2cccc(F)c2)CC1 the results were FLuc inh inactive, 3T3 cytotox inactive, HEK cytotox inactive and NPR1 antag inactive.
`C[S+](=O)([O-])N1CCN(c2nccc(Nc3ccccc3F)n2)CC1` gave 3T3 cytotox inactive and HEK cytotox inactive.
O=C(c1ccc(Cl)nc1)N1CCN(C(=O)c2nc3cccnc3n(C3CCCC3)c2=O)CC1 was read as 3T3 cytotox inactive and HEK cytotox inactive.
`Cc1ccc(-c2nc(C)c(C(=O)Nc3ccc4c(c3)C(=O)N3CCC[C@H]3C(=O)N4)s2)cc1` gave FLuc inh 28µM, 3T3 cytotox inactive, HEK cytotox inconclusive and NPR1 antag inactive.
Cc1nnc2ccc(N3CCC(N[S+](=O)([O-])c4ccccc4)CC3)nn12 was read as 3T3 cytotox 32µM and HEK cytotox 45µM.
For O=S(=O)(N1CCOCC1)N1CCCC(c2ccccc2)(c2ccccc2)C1 the results were FLuc inh inactive, 3T3 cytotox inactive, HEK cytotox inconclusive and NPR1 antag inactive.
For Cc1ccccc1C(=O)NCCNC(=O)c1ccc(-c2cccc(C(F)(F)F)c2)cc1 the results were 3T3 cytotox inactive and HEK cytotox inconclusive.
`COC(=O)COc1cccn2c(=O)c(-c3cc(C)n(-c4ccc(Cl)c(Cl)c4)n3)c(C)nc12` gave FLuc inh inactive, 3T3 cytotox inactive, HEK cytotox inactive and NPR1 antag inactive.
`O=C(NC1CCCCCC1)c1ccc2oc(-c3cccnc3)nc2c1` gave 3T3 cytotox inactive and HEK cytotox inactive.
CN1CCN(c2ccc3ncc(Nc4cccc(C(F)(F)F)c4)n3n2)CC1 was read as FLuc inh inactive, 3T3 cytotox inconclusive, HEK cytotox 100µM and NPR1 antag inactive.
`Cc1nnc2ccc(N3CCCC(NC(=O)c4ccc(F)cc4)C3)nn12` (centres undefined) gave 3T3 cytotox inconclusive and HEK cytotox inactive.
O=C(C1CCCN(Cc2cccc(-c3cccs3)c2)C1)N1CCOCC1 (centres undefined) was read as 3T3 cytotox inactive and HEK cytotox inconclusive.
Screening Clc1cc(NCC2CCCCCC2)n2nccc2n1 returned FLuc inh inactive, 3T3 cytotox 31.6µM, HEK cytotox inconclusive and NPR1 antag inactive.
CCc1cccc(NC(=O)CC2CCCN(c3cnn(CC4CC4)c(=O)c3)C2)c1 (centres undefined) was read as FLuc inh inactive, 3T3 cytotox 39.8µM, HEK cytotox inconclusive and NPR1 antag inactive.
`CN1CCN(Cc2cn3c(=O)n(C)cc(-c4cccc(OC(F)(F)F)c4)c3n2)CC1` gave FLuc inh inactive, 3T3 cytotox inconclusive, HEK cytotox inconclusive and NPR1 antag inactive.
CCc1[nH]c2c(CNC(=O)C(C)O)cc(C)cc2c1C (centres undefined) was read as FLuc inh inactive, 3T3 cytotox inactive, HEK cytotox inactive and NPR1 antag inactive.
Cc1ccc(-c2c(C(=O)NCc3cccc(C(F)(F)F)c3)nc3sccn23)cc1 was read as 3T3 cytotox inconclusive and HEK cytotox 22µM.
CO[C@H]1[C@H](NC(=O)c2cc3ccccc3n2C)c2ccccc2C12CCNCC2 was read as FLuc inh inactive, 3T3 cytotox 22µM, HEK cytotox 35µM and NPR1 antag inactive.
CSc1ccc(-c2cccc(CN3CCC(NC(=O)Nc4ccc(Cl)cc4)CC3)c2)cc1 was read as 3T3 cytotox 13µM and HEK cytotox 22µM.
COc1cccc(-n2nnnc2N2CCN(C(=O)Nc3ccc(C)c(F)c3)CC2)c1 was read as 3T3 cytotox inactive and HEK cytotox inactive.
For Cn1ncc2c(C(=O)NC3CC3)cc(-c3ccccc3)nc21 the results were 3T3 cytotox inconclusive and HEK cytotox inactive.
For O=[S+]1([O-])NC2(CCN(Cc3ccc(C(F)(F)F)cc3)C2)CNc2ccccc21 (centres undefined) the results were FLuc inh inactive, 3T3 cytotox inconclusive, HEK cytotox 45µM and NPR1 antag inconclusive.
For OC(c1cccc(C(F)(F)F)c1)c1nc(Nc2ccncc2)n[nH]1 (centres undefined) the results were FLuc inh inactive, 3T3 cytotox inactive, HEK cytotox inconclusive and NPR1 antag inactive.
Screening O=C(C[C@H]1NC(=O)c2ccccc2NC1=O)Nc1cccc(C(F)(F)F)c1 returned FLuc inh inactive, 3T3 cytotox inconclusive, HEK cytotox 45µM and NPR1 antag inactive.
`CCCN1C(=O)Cc2cc(C(=O)N3CCN(c4ccccc4Cl)CC3)ccc21` gave FLuc inh inactive, 3T3 cytotox inconclusive, HEK cytotox inconclusive and NPR1 antag inactive.
Screening CC(=O)Nc1ccc(NC[C@@H]2C=C(C)[C@H](Cc3nnc(C)o3)C[C@H]2C(C)C)cn1 returned FLuc inh inactive, 3T3 cytotox inactive, HEK cytotox 112µM and NPR1 antag inactive.
For O=C(NC1CCN(c2ccc3nnc(-c4ccccc4)n3n2)CC1)c1ccccc1F the results were 3T3 cytotox inactive and HEK cytotox inconclusive.
For CO[C@H]1CN(C2CCN(S(=O)(=O)N(C)C)CC2)[C@H]1c1ccncc1 the results were 3T3 cytotox inactive and HEK cytotox inactive.
Screening COc1ccc(-c2[nH]nc3ncc(-c4ccc([S+](C)(=O)[O-])cc4)nc23)c(C)c1 returned FLuc inh inactive, 3T3 cytotox inconclusive, HEK cytotox 56µM and NPR1 antag inactive.
